Experimental data reported in PubChem BioAssay (Tox21).
Where “and” joins values, the source holds several entries; their conditions need not be identical. Identical values can stand only once. Inconclusive results are not listed. Where a call stands in place of a potency, no number is given. Calls of active or inactive are those of the source. Unless noted, the call rests on the fitted dose curve; in most records, active means well fitted curve in the direction sought with a large enough effect in the repeat runs; inconclusive means weak or mixed curves; inactive means no such curve, though single readings can be large; an effect the other way counts as inactive or inconclusive.

Tests used:
[1] = qHTS assay to identify small molecule antagonists of the androgen receptor (AR) signaling pathway using the MDA cell line in the presence of 0.5 nM R1881 - cell viability counter screen (AID 1259242); further: nearly all actives have a fitted effect of over 45% in size; further: potency means the concentration at half of the fitted maximal effect
Procedure, shortened: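 Live-cell protease activity was measured by CellTiter-Fluor fluorescence after 30 min. Before that, MDA-kb2 MMTV-luciferase cells had 16 hr at 37C without CO2, exposed to test compounds and 0.5 nM R1881 final.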

[2] = target: Androgen receptor (Homo sapiens) (UniProt P10275); test: qHTS assay to identify small molecule antagonists of the androgen receptor (AR) signaling pathway using the MDA cell line in the presence of 0.5 nM R1881 (AID 1259243); further: nearly all actives have a fitted effect of over 50% in size; further: potency means the concentration at half of the fitted maximal effect
Androgen receptor (Homo sapiens), sequence (P10275 whole entry, looked up): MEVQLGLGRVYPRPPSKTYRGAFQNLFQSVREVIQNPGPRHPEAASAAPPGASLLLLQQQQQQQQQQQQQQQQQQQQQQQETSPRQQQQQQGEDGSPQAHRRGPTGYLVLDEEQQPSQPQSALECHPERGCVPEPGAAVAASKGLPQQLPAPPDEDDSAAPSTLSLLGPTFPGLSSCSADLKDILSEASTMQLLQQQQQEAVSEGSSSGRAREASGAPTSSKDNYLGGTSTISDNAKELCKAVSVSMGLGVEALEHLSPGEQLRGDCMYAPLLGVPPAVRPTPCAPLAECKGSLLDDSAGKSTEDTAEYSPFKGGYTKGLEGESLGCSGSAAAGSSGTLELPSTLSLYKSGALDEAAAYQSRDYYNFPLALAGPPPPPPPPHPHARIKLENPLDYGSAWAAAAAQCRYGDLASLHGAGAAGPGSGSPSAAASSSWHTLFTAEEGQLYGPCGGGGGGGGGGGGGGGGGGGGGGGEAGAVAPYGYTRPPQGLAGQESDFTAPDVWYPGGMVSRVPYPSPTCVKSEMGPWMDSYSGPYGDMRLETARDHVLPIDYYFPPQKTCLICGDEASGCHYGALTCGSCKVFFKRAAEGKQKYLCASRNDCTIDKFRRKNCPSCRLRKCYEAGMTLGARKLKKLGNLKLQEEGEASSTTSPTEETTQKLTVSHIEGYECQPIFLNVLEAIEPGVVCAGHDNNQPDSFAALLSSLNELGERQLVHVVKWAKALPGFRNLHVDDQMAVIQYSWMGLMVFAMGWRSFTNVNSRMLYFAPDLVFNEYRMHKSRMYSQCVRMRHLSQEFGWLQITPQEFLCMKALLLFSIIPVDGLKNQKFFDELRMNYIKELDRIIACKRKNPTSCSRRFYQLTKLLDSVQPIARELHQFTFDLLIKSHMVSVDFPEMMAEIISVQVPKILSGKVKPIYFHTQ
Procedure, shortened: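 Luminescent reporter readout (ONE-Glo, 30 min, room temperature) after 16 hr co-treatment of MDA-kb2 cells with test compounds and 0.5 nM R1881 final, at 37C without CO2. The MMTV-driven luciferase responds to both AR and GR.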

[3] = target: Estrogen receptor (Homo sapiens) (UniProt P03372); test: qHTS assay to identify small molecule antagonists of the estrogen receptor alpha (ER-alpha) signaling pathway using the BG1 cell line in the presence of 0.1 nM 17-beta-estradiol (AID 1259244); further: nearly all actives have a fitted effect of over 50% in size; further: potency means the concentration at half of the fitted maximal effect
Estrogen receptor (Homo sapiens), sequence (P03372 whole entry, looked up): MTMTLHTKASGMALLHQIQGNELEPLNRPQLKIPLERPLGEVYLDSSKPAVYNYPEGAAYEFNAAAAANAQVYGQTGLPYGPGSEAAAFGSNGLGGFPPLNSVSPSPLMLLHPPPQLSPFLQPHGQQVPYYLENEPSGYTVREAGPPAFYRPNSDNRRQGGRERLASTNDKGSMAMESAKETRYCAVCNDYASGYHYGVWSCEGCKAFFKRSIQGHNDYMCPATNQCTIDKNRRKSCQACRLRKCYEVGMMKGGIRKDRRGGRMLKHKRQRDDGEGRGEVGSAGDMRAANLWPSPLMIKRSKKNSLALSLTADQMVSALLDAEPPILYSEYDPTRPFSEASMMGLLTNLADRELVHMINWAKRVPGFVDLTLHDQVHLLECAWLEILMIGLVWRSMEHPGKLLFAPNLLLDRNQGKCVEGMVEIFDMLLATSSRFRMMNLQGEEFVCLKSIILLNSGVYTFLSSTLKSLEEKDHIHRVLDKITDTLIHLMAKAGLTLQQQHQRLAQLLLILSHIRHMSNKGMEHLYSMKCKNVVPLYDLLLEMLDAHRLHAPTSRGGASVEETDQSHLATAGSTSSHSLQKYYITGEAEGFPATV
Procedure, shortened: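 Luciferase luminescence (ONE-Glo, 30 min at room temperature) was read after 22 hr at 37C exposure to compounds plus 17beta-estradiol at 0.1 nM final. Cells were VM7Luc4E2 with endogenous ER-alpha and an ERE-driven luciferase, pre-cultured 5 days in hormone-depleted medium.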

[4] = qHTS assay to identify small molecule HDAC inhibitors - cell viability counter screen (AID 1259365); further: nearly all actives have a fitted effect of over 50% in size; further: potency means the concentration at half of the fitted maximal effect
Procedure, shortened: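 HCT-116 wild-type, overnight attachment; 2hr drug exposure, 37C; CellTiter-Glo luminescent ATP readout after 30min RT.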

[5] = qHTS assay to identify small molecule agonists of the sonic hedgehog signaling (Shh) pathway - cell viability counter screen (AID 1259366); further: nearly all actives have a fitted effect of over 50% in size; further: potency means the concentration at half of the fitted maximal effect
Procedure, shortened: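 Compounds in DMSO were pin-transferred onto 3T3 Gli1-Luc cells that had settled 4hr; plates then stood 24hr at 37C and 5% CO2. One hour before the end, CellTiter-Fluor was added and fluorescence recorded.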

[6] = qHTS assay to identify small molecule antagonists of the sonic hedgehog signaling (Shh) pathway - cell viability counter screen (AID 1259367); further: nearly all actives have a fitted effect of over 55% in size; further: potency means the concentration at half of the fitted maximal effect
Procedure, shortened: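 Conditioned medium drove Shh signaling in 3T3 Gli1-Luc cells exposed to compounds at 37C and 5% CO2. Viability was determined from CellTiter-Fluor fluorescence, with reagent incubated 1 hr after 23 hr of treatment.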

[7] = qHTS assay to identify small molecule agonists of the sonic hedgehog signaling (Shh) pathway (AID 1259368; calls by dose curve; further: nearly all actives have a fitted effect of over 15% in size; further: potency means the concentration at half of the fitted maximal effect)
Procedure, shortened: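 Luminescence was read after 30 min at room temperature with luciferase reagent. Before that, 3T3Gli1-Luc cells (NIH/3T3 clone, stable Gli1-Luc reporter; 2,000/well) were exposed to compounds for 24 hr at 37C, 5% CO2, compounds being added 4 hr post-plating.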

[8] = qHTS assay to identify small molecule antagonists of the sonic hedgehog signaling (Shh) pathway (AID 1259369; calls by dose curve; further: nearly all actives have a fitted effect of over 45% in size; further: potency means the concentration at half of the fitted maximal effect)
Procedure, shortened: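 Antagonist mode: compound added to 3T3 Gli1-Luc cells followed by conditioned-medium stimulation, 24 h at 37 C, 5% CO2. Inhibition taken as loss of Gli1-driven luciferase luminescence.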

[9] = qHTS assay to identify small molecule HDAC inhibitors (AID 1259364); further: nearly all actives have a fitted effect of over 45% in size; further: potency means the concentration at half of the fitted maximal effect
Procedure, shortened: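 Luminescence read after 30 min room-temperature HDAC-Glo incubation measures cellular class I/II HDAC activity. Compounds were applied for 2 hr at 37 C to HCT-116 wild-type cells seeded the day before.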

[10] = qHTS assay to identify small molecule phospholipidosis (PLD) inducers (AID 1259344; active means well fitted curve in the direction sought with a large enough effect; an effect the other way counts as inactive or inconclusive)
Procedure, shortened: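 After 4 h attachment on collagen I, HepG2 cells were dosed with compound alongside LipidTOX Red, kept 24 h at 37 C, fixed, and imaged for lamellar phospholipid pits.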

| Compound | Potency [1] | Potency [2] | Potency [3] | Potency [4] | Potency [5] | Potency [6] | Potency [7] | Potency [8] | Potency [9] | outcome [10] |
| --- | --- | --- | --- | --- | --- | --- | --- | --- | --- | --- |
| CC(=O)[O][Pb]([c]1ccccc1)([c]1ccccc1)[c]1ccccc1 | 6.11 µM (active) | 0.969 µM (active) | inactive | 61.1 µM (active) | 0.486 µM (active) | 0.77 µM (active) | inactive | 0.386 µM (active) | – | – |
| [Cl][Hg][c]1ccccc1 | 8.63 µM (active) | 2.43 µM (active) | – | 13.7 µM (active) | 0.545 µM (active) | 0.864 µM (active) | inactive | 0.0243 µM (active) | 30.6 µM (active) | – |
| BrCCCBr | inactive | inactive | – | – | inactive | inactive | inactive | – | inactive | – |
| Cc1cccc(Cc2cnc[nH]2)c1C | inactive | – | inactive | inactive | inactive | inactive | inactive | inactive | inactive | inactive |
| CCOC(=O)Cc1ccccc1 | inactive | inactive | inactive | – | – | inactive | inactive | inactive | inactive | – |
| CC#C[C@]1(O)CC[C@H]2[C@@H]3C[C@H](C)C4=CC(=O)CC[C@]4(C)[C@H]3CC[C@@]21C | inactive | inactive | inactive | inactive | inactive | inactive | inactive | – | inactive | – |
| Fc1ccc(C(OCCN2CCN(CCCc3ccccc3)CC2)c2ccc(F)cc2)cc1 | 23.7 µM (active) | 8.41 µM (active) | 23.7 µM (active) | inactive | – | 21.1 µM (active) | inactive | 5.31 µM (active) | inactive | inactive |
| O=c1[nH]c(Cl)c(Cl)cc1Cl | inactive | inactive | – | inactive | – | inactive | inactive | inactive | – | – |
| CN1CCc2cc(Cl)c(O)cc2[C@H]2c3ccccc3CC[C@@H]21 | inactive | – | inactive | inactive | 4.73 µM (active) | 11.9 µM (active) | inactive | – | inactive | inactive |
| S=C=Nc1ccccc1 | inactive | inactive | – | – | inactive | inactive | inactive | inactive | inactive | – |
| [O]=[Cr](=[O])([OH])[O][Cr](=[O])(=[O])[OH] | inactive | 30.9 µM (active) and 54.4 µM (active) | – | inactive | – | 21.9 µM (active) and 30.6 µM (active) | inactive | 1.95 µM (active) and 2.16 µM (active) | inactive | inactive |
| CC(C)NCC(O)c1ccccc1Cl (stereo not given) | inactive | inactive | inactive | inactive | inactive | inactive | inactive | – | inactive | inactive |
| CCOP(=O)(OCC)Oc1nc(Cl)c(Cl)cc1Cl | inactive | inactive | – | – | inactive | inactive | inactive | – | – | – |
| S=C=NCCc1ccccc1 | inactive | 48.7 µM (active) | inactive | – | inactive | – | 61.3 µM (active) | inactive | inactive | – |
| N#Cc1c2ccccc2cc2ccccc12 | inactive | 10.8 µM (active) | – | inactive | – | – | inactive | inactive | inactive | – |
| O=[N+]([O-])C(Br)Br | inactive | inactive | – | inactive | inactive | inactive | inactive | inactive | inactive | – |
| COP(=O)(OC)O/C(=C\Cl)c1cc(Cl)c(Cl)cc1Cl | inactive | 68.6 µM (active) | – | inactive | inactive | inactive | inactive | inactive | inactive | – |
| CCOP(=S)(OCC)Oc1cc(C)nc(N(CC)CC)n1 | inactive | 34.4 µM (active) | – | inactive | inactive | inactive | inactive | – | inactive | – |
| O=C(NC(=O)c1ccccc1Cl)Nc1ccc(OC(F)(F)F)cc1 | inactive | inactive | – | inactive | – | inactive | inactive | – | – | – |
| Cc1nn(-c2cc(NS(C)(=O)=O)c(Cl)cc2Cl)c(=O)n1C(F)F | inactive | inactive | – | inactive | – | inactive | inactive | – | inactive | – |
| O=C(O)CCCCCCNC1c2ccccc2CCc2ccccc21 | inactive | – | inactive | inactive | inactive | inactive | inactive | – | inactive | inactive |
| O=C1C(Cl)=C(Cl)C(=O)C(Cl)=C1Cl | 48.4 µM (active) | 27.2 µM (active) and 24.3 µM (active) | inactive | inactive | 24.2 µM (active) and 24.3 µM (active) | – | inactive | 4.84 µM (active) and 12.2 µM (active) | inactive | – |
| N#CC(C#N)=NNc1cccc(Cl)c1 | 2.43 µM (active) | 1.54 µM (active) | 1.09 µM (active) | inactive | 27.3 µM (active) | 27.3 µM (active) | inactive | 1.09 µM (active) | 24.3 µM (active) | – |
| CCC(OC(C)=O)C(CC(C)NC)(c1ccccc1)c1ccccc1 (stereo not given) | 43.6 µM (active) | 27.5 µM (active) | 69.2 µM (active) | inactive | 34.7 µM (active) | 61.6 µM (active) | inactive | 30.9 µM (active) | inactive | – |
| O=c1[nH]c2cc(Cl)ccc2n1C1CCNCC1 | inactive | inactive | inactive | inactive | – | – | inactive | – | inactive | – |
| CCNS(=O)(=O)C(F)(F)C(F)(F)C(F)(F)C(F)(F)C(F)(F)C(F)(F)C(F)(F)C(F)(F)F | inactive | inactive | – | – | – | – | inactive | 32.9 µM (active) | inactive | – |
